Molecules are shown by their SMILES. Where a name gives a salt, the structure may show the parent alone. ± gives the standard deviation of the averaged measurements. Some results are limits rather than exact numbers.

The subject of this experiment is Toxoplasma gondii RH (in HFF). Nature of the experiment: parasite growth relative to the screen mean (all compounds = 100%); higher = less inhibition of parasite growth. To be noted: 5 µM; 72 h; oxygen 21 %. Put shortly: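 Parasite growth was reported relative to the screen mean. In that scale, the mean of all compounds equals 100%, and values are averaged over two screens. Compounds from 10 mM DMSO stocks were pin-transferred to 5 µM final onto confluent human foreskin fibroblasts in 96-well plates, infected within 2 h with RH β-Gal–GFP Toxoplasma (MOI 1:5) and grown 72 h at 21% O2, with parasite number read by a CPRG β-Gal assay against in-plate standard curves. Uninfected host-cell viability was checked with CellTiter-Blue.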
Take `Cc1ccc(OCC(O)C(C)NC(C)C)c2c1CCC2` (stereo not drawn) [ICI-118,551 hydrochloride]: the parasite growth turned out to be 92.9 ± 14%.
Turning to `C[C@@H]1C[C@H]2[C@@H]3CCC4=CC(=O)C=C[C@]4(C)[C@@]3(F)[C@@H](O)C[C@]2(C)[C@@]1(O)C(=O)CO` [Dexamethasone], the parasite growth is 141 ± 12%.
As to `N[C@H](C(=O)O)c1ccc(O)c(C(=O)O)c1` [(S)-3-Carboxy-4-hydroxyphenylglycine], the parasite growth is 153 ± 9.2%.
`C=C1C(=O)O[C@@H]2/C=C(\C)CC/C=C(\C)CC[C@@H]12` [Costunolide] came in with a parasite growth of 30.7 ± 25%.
Next, `CC(=O)NCCc1c(Cc2ccccc2)[nH]c2ccccc12` [Luzindole]: 75.1 ± 29%; `COc1cc(N)c(Cl)cc1C(=O)NC1CCN(CCCOc2ccc(F)cc2)CC1OC` (stereo not drawn) [Cisapride]: 20.8 ± 7.1%.
The compound `Cc1cc2nc3c(=O)[nH]c(=O)nc-3n(C)c2cc1C=O` came in with a parasite growth of 22.6 ± 1.9%.
Compound `Clc1ccc(-c2nc3sccn3c2/C=N/OCc2ccc(Cl)c(Cl)c2)cc1` registered a parasite growth of 110 ± 8.4%.
In turn, `CN(C)C(=O)n1nnnc1Cc1ccc(-c2ccccc2)cc1` had a parasite growth of 84.9 ± 38%.
On to `CC(C(=O)O)c1ccc(-c2ccccc2)c(F)c1` (stereo not drawn) [Flurbiprofen], for which the parasite growth was determined as 139 ± 26%.
In the case of `COC(=O)[C@@H]1CC2=CC(=O)CC[C@]2(C)[C@@]23O[C@@H]2C[C@@]2(C)[C@@H](CC[C@@]24CCC(=O)O4)[C@H]13` [Eplerenone] it was 132 ± 22%; in that of `O=C1Nc2ccc(I)cc2/C1=C/c1cc(Br)c(O)c(Br)c1`, 114 ± 18%.
As for `N=C(N)NC(=O)Cc1c(Cl)cccc1Cl` [Guanfacine hydrochloride], the parasite growth was found to be 162 ± 45%.
In the case of `C[C@H]1O[C@H](O[C@H]2[C@H](O)[C@@H](O)[C@@H](O[C@H]3[C@H](O)[C@@H](O)C(O)O[C@@H]3CO)O[C@@H]2CO)[C@H](O)[C@@H](O)[C@@H]1N[C@H]1C=C(CO)[C@@H](O)[C@H](O)[C@H]1O` (stereo partly drawn) [Acarbose], the parasite growth was determined as 114 ± 36%.
Compound `FC(F)(F)c1cccc(-c2noc(-c3cc(-c4ccccc4)c(C(F)(F)F)s3)n2)c1` yielded a parasite growth of 109 ± 44%.
The compound `CC[N+](CC)(CC)CC(=O)Nc1c(C)cccc1C` [QX 314 bromide] returned a parasite growth of 63.6 ± 9.3%.
Take `CC(C)NC[C@H](O)COc1cccc2ccccc12` [(S)-(-)-Propranolol hydrochloride]: the parasite growth is 81.8 ± 3.3%.
Consider `C[C@](N)(Cc1ccc(O)c(O)c1)C(=O)O` [L-(-)- α-Methyldopa], for which the parasite growth was 146 ± 39%.
`COC(=O)C1=C(C)NC(C)=C([N+](=O)[O-])C1c1ccccc1C(F)(F)F` (racemic) showed a parasite growth of 167 ± 8.8%.
With `C=C[C@@]1(C)CC(=O)[C@]2(O)[C@@]3(C)[C@@H](O)CCC(C)(C)[C@@H]3[C@H](O)[C@H](OC(C)=O)[C@@]2(C)O1` [Forskolin], the parasite growth is 116 ± 2.3%.
As to `CCOCC(O)COc1ccc(NC(=O)CC[S+](C)C)cc1` (stereo not drawn) [Suplatast tosylate], the parasite growth was 75 ± 16%.
`CCN1CCCC1CNC(=O)c1cc(S(=O)(=O)CC)c(N)cc1OC` (stereo not drawn) [Amisulpride] had a parasite growth of 115 ± 14%.
`CC[C@H](C)C(=O)O[C@H]1CCC=C2C=C[C@H](C)[C@H](CC[C@@H]3C[C@@H](O)CC(=O)O3)[C@H]21` [Mevastatin]: the parasite growth was determined as 109 ± 3.3%.
Take `CCn1ccnc1CC1COc2ccccc2O1` (stereo not drawn) [Imiloxan hydrochloride]: the parasite growth worked out at 120 ± 7%.
Consider `Cc1nc2c(c(=O)[nH]1)CSCC2`, for which the parasite growth amounted to 122 ± 32%.
In the case of `CN(C)CCCC1(c2ccc(F)cc2)OCc2cc(C#N)ccc21` (stereo not drawn) [Citalopram hydrobromide] it was 122 ± 3.6%; in that of `COc1cc2c(Nc3ccc(NC(=O)c4ccccc4)cc3)ncnc2cc1OCCCN1CCOCC1`, 17.4 ± 8.7%; in that of `COc1ccc(NC(=O)c2ccc(-c3ccc(-c4noc(C)n4)cc3C)cc2)cc1N1CCN(C)CC1`, less than 0%.
Take `COc1cccc(/C=N/N=C/c2cccc(OC)c2)c1`: the parasite growth amounted to 135 ± 4.2%.
Consider `N#C/C(=C\c1ccc(O)c(O)c1)C(=O)Nc1ccccc1`, for which the parasite growth amounted to 141 ± 23%.
`CCn1c(=O)[nH]c2ccccc21` returned a parasite growth of 67.92 ± 0.3%.
For the compound `CNc1cc2c(Nc3cccc(Br)c3)ncnc2cn1`, the parasite growth was 128 ± 11%.
Take `Nc1nc2c(cnn2CCc2ccccc2)c2nc(-c3ccco3)nn12`: the parasite growth is 100 ± 39%.
As to `CC(C)NCC(O)COc1ccc(CCOCC2CC2)cc1` (stereo not drawn) [Betaxolol hydrochloride], the parasite growth stood at 89.4 ± 13%.
For `c1ccc(N2CCN(CCCOc3ccc4c(c3)OCO4)CC2)cc1` [BP 554 maleate], the parasite growth turned out to be 127 ± 0.98%.
As to `OCC(CO)N[C@H]1C[C@](O)(CO)[C@@H](O)[C@H](O)[C@H]1O` [Voglibose], the parasite growth is 68.07 ± 0.24%.
The compound `CN1C(C(=O)Nc2ccccn2)=C(O)c2ccccc2S1(=O)=O` [Piroxicam] showed a parasite growth of 153 ± 34%.
In the case of `COc1ccc(C2CNC(=O)C2)cc1OC1CCCC1` (stereo not drawn) [Rolipram] it was 92.1 ± 23%.

These data come from the supplement of paper PMC4894684.
